Experimental findings from PubChem BioAssay (NCI) are described below.

Common to all, as to assay: NCI-60 one-dose screen, 48 h (100 = growth as untreated, 0 = no growth, -100 = all killed)
The test system of test [1] is SR leukemia. As to conditions: 10 µM unless noted.
The test system of test [2] is OVCAR-8 ovarian. The conditions noted are these: 10 µM unless noted.
Test [3] deals with OVCAR-5 ovarian. As to conditions: 10 µM unless noted.
Test [4] relates to OVCAR-4 ovarian. The conditions noted are these: 10 µM unless noted.
The test system of test [5] is SK-OV-3 ovarian. As to conditions: 10 µM.
Test [6] concerns IGROV1 ovarian. The conditions noted are these: 10 µM unless noted.
In test [7] the test system is OVCAR-3 ovarian. As to conditions: 10 µM unless noted.
Test [8] relates to HS 578T breast. The conditions noted are these: 10 µM unless noted.
In test [9] the test system is NCI/ADR-RES ovarian. The conditions noted are these: 10 µM unless noted.

About 83,000 compounds went through this panel and 20% of them were active in at least one assay; those are over-represented in the sample as a whole.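 In brief: 96-well plates, 48 h treatment, single concentration, percent growth endpoint.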 Unmarked numbers belong to inactive results. Calls of active or inactive are those of the source. How the source made its calls: active means growth percent below 10; inactive means the rest.

For the compound `N#Cc1c(O)c2c(c(O)c1C#N)C(=O)c1ccccc1C2=O`, the growth in test [1] was 15.4%; in [2], 2.33% (active); in test [3], 108%; in [4], 10.9%; in [5], 109%; in [6], 23.9%. Moreover, the growth in test [7] is -9.86% (active); in [8], 70.1%; in test [9], 0.847% (active).

Take `CCCCC(O)Cn1ncc(C(=O)OCC)c1NC(=O)NCc1ccccc1C(F)(F)F` (stereo not given): the growth in [1] is 87.9%; in test [2], 98.7%; in test [3], 105%; in [4] it was 85%; in test [6], 99%; in test [7], 108%. Also, the values for the growth in test [8] and in test [9] were 106% and 98.7%, respectively.

Regarding `c1ccc(-c2n(Cc3ccc4ccccc4c3)c3ccccc3[n+]2Cc2ccc3ccccc3c2)cc1`, the growth in test [1] is -23.6% (active); in test [2], -22.9% (active); in test [3], 2.69% (active); in test [4], -4.85% (active); in [6] it was -77.5% (active); in test [7] it was -84.2% (active). Also, the growth in test [8] was -33.8% (active).

For `Nc1nc(-c2ccnc(Cl)c2)nn1-c1nc2ccccc2s1`, the growth in test [1] is 120%; in test [2], 102%; in test [3], 95.9%; in test [4], 102%; in test [6], 99.1%; in test [7] it was 114%. For the same compound, the growth in test [8] is 96.8%; in test [9] it was 104%.

Take `O=S(=O)(Nc1ncccn1)c1ccc(Nc2ccc3nnc(-c4ccncc4)n3n2)cc1`: the growth was 102% in [1]; 103% in test [2]; 94.3% in test [3]; 93.8% in test [4]; 103% in [5]; 105% in test [6]. Also, the growth is 84.3% in test [8] and 102% in test [9].

Turning to `CCOC(=O)C(CC(c1ccccc1)N1CCCCC1)[N+](=O)[O-]` (stereo not given), the growth in test [1] is 77.7%; in [2], 87.1%; in test [3], 104%; in [4], 96.5%; in test [5], 97.7%; in test [6], 76.3%. The figures for the growth in [7], in [8] and in [9] were 53.3%, 98.6% and 61.4%, respectively.

In the case of `CC(C)(C)[Si](C)(C)OC1[C@@H](CNC(=O)NC(=O)CCl)O[C@@H](n2cnc3c(N)ncnc32)[C@H]1O[Si](C)(C)C(C)(C)C` (stereo not given in full), the growth in [1] was -58.2% (active); in test [2], -47.7% (active); in test [3], -37.5% (active); in [4] it was -54.7% (active); in test [5], 92%; in test [6], -61.8% (active). In addition, the growth in test [7] is -91.5% (active); in test [8], -16.9% (active); in test [9], -30.4% (active).

For the compound `Cc1nc2cc(Nc3nc(Nc4ccc(F)cc4)nc(N4CCN(C)CC4)n3)ccc2n1Cc1ccccc1`, the growth in [1] is -21.6% (active); in test [2], 11.6%; in [3], 42.9%; in test [4] it was -7.19% (active); in [5] it was 68.7%; in test [6], 24.6%. For the same compound, the values for the growth in test [7], in [8] and in test [9] were -35.6% (active), -19.4% (active) and 43.1%, respectively.

Take `COC(=O)[C@H]1CCCN1C(=O)[C@H]1CCCN1C(=O)[C@@H](Cc1c[nH]c2ccccc12)NC(=S)Nc1cc(C(F)(F)F)cc(C(F)(F)F)c1`: the growth is 14.4% in test [1]; 66.8% in [2]; 76.4% in test [3]; 44.6% in [4]; 77.2% in [5]; 22.7% in test [6]. In addition, the growth was 12.3% in test [8] and 89.9% in test [9].

For `CCCCCCCCCCCC(=O)[O][Sn]([CH2]CCC)([CH2]CCC)[CH2]CCC`, the growth was -42.7% (active) in [1]; -81.4% (active) in [2]; -96.9% (active) in test [3]; -98.5% (active) in test [4]; -100% (active) in test [5]; -77.1% (active) in [6]. Further, the growth was -20.2% (active) in test [8] and -80.5% (active) in test [9].

Take `O=C1CCC(N2C(=O)c3cccc(NCCOCCOCCNC(=O)c4cc5c(o4)C(=O)c4ccccc4C5=O)c3C2=O)C(=O)N1` (stereo not given): the growth was 9.2% (active) in [1]; 3.28% (active) in test [2]; -90.8% (active) in test [3]; -93.5% (active) in test [4]; -16.1% (active) in test [6]; -40.6% (active) in [7]. In test [8], the growth is -29.7% (active).

`O=C1c2cc(S(=O)(=O)O)ccc2C(=O)c2c1cccc2[N+](=O)[O-]`: the growth in [1] was 98.2%; in [2] it was 95.6%; in test [3] it was 110%; in test [4] it was 115%; in test [5] it was 106%; in test [6] it was 120%. Besides, the growth in test [7] was 114%; in test [8] it was 106%; in test [9] it was 111%.

Turning to `c1ccc2cc(-c3n(Cc4ccc5ccccc5n4)c4ccccc4[n+]3Cc3ccc4ccccc4n3)ccc2c1`, the growth in test [1] was -24.5% (active); in [2], -0.932% (active); in test [3] it was 8.83% (active); in test [4], 4.26% (active); in test [6], -51% (active); in [7], -18.9% (active). Further, the growth in test [8] was -9.29% (active); in test [9], 58.6%.

As for `Nc1cccc2c(=S)c3ccccc3[nH]c12`, the growth in test [1] was 111%; in test [2] it was 93.7%; in test [3], 92.9%; in [4] it was 83%; in test [6], 86.9%; in test [7] it was 91%. The growth in test [8] is 94.3%; in test [9], 101%.
